The values below come from PubChem BioAssay (NCATS).

Each structure is given as a SMILES string. Inconclusive results are not listed. Activity calls are given as the source filed them. Unless noted, the call rests on the fitted dose curve; in most records, active means well fitted curve in the direction sought with a large enough effect; inconclusive means small, poorly fitted or top-dose-only effect, or another doubt; inactive means no such curve, though single readings can be large; an effect the other way counts as inactive or inconclusive. Where only a bound is given, the exact number is not on record here.

The nature of assay [1]: AP1 Signaling Pathway (AID 357; active means well fitted curve in either direction with a large enough effect, not every such curve was filed as active;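 further: ME-180 reporter cells stimulated with EGF at its EC50 level; on the % scale 0 is the no-effect control and ±100 the full control effect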). The note with it: ME-180 AP-1-bla reporter, EGF-induced, beta-lactamase ratio, 5 h; at 7.69 µM (top of the series) unless noted. A digest of the protocol:
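Beta-lactamase reporter under AP-1 response element, ME-180 background. Stimulus: EC50 EGF. Compound exposure 5 h, 37 °C. Detection: CCF4, 2.5 h RT, 460/530 nm. Values: AC50 from titration.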

The target of assay [2] is Cytochrome P450 1A2 (Homo sapiens) (UniProt P05177). The assay is described as follows: p450-cyp1a2 (AID 410; calls by dose curve; further: potency means the concentration at half of the fitted maximal effect;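 on activity change, negative = inhibition: -100% = full effect of reference inhibitor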). A digest of the protocol: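 Human CYP1A2 (20nM) demethylated Luciferin-ME at its Km (100uM) in 100mM KPO4. After 10 min compound preincubation, NADPH regeneration ran the reaction 60 min at room temperature. Luciferin was read by luminescence, normalized to 57 uM furafylline.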
Chain of Cytochrome P450 1A2 (Homo sapiens) (P05177 whole entry, looked up): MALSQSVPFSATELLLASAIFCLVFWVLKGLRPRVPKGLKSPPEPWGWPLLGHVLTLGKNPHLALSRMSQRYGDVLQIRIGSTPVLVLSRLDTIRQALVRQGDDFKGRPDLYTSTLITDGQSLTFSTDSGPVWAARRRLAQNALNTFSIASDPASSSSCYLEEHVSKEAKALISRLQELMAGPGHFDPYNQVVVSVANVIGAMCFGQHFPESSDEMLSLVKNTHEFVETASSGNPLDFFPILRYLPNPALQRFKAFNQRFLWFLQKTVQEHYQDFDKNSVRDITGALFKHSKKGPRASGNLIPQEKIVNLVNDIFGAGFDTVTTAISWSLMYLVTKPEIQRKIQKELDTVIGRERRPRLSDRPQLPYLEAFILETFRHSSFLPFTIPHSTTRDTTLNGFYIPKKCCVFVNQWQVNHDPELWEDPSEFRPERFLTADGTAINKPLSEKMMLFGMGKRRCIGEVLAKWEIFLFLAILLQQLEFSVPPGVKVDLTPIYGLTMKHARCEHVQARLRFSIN

A short description of assay [3]: Stat Signaling Pathway (AID 446; active means well fitted curve in either direction with a large enough effect, not every such curve was filed as active;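 further: ME-180 cervical cancer cells given 40 pM IL-6 alongside compound; SIE-controlled beta-lactamase reporter measured as 460/530 nm FRET emission ratio; on the % scale 0 is the no-effect control and ±100 the full control effect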). The note with it: ME-180 SIE beta-lactamase reporter, IL-6 stimulated, 5 h; at 7.69 µM (top of the series) unless noted. A digest of the protocol: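 Reporter line: ME-180 cervical carcinoma, SIE-beta-lactamase. Treatment: compound with 40 pM IL-6, 5 hrs, 37 C, in low-serum OPTI-MEM with 10 mM HEPES pH 7.3. Detection: 460/530 nm fluorescence.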

Assay [4] concerns the target Glucocorticoid receptor (Homo sapiens) (UniProt P04150). The assay is described as follows: GR-GFP Redistribution (AID 450;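 active means compounds whose dose series gives a full or clear partial fitted curve of increased nuclear translocation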; further: potency means the concentration at half of the fitted maximal effect). The note with it: U2OS GR-GFP nuclear translocation, laser cytometry, 2 h.
The target is the same in assay [5]. The assay is described as follows: GR-EFC Redistribution (AID 451; calls by dose curve; further: potency means the concentration at half of the fitted maximal effect). The note with it: CHO-K1 GR-EFC translocation, beta-gal luminescence, 2 h. Put shortly: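 Translocation of GR-ED fusion to nuclear EA restores b-gal, read by luminescence after 1 h room-temperature detection. Engineered CHO-K1 biosensor cells, 1,000/well, exposed 2 h at 37 C to titrations up to 46 uM final.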

Assay [6] addresses Mitogen-activated protein kinase 10 (Mus musculus) (UniProt Q61831). The assay can be described thus: JNK3 AlphaScreen Assay (AID 530; active means well fitted curve in either direction with a large enough effect, not every such curve was filed as active;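 further: kinase came from lysate of stimulated human HepG2 cells; signal reports phosphorylation of biotinylated GST-cJun 1-79 at Ser73 with 10 µM ATP; on the % scale 0 is the no-effect control and ±100 the full control effect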). A digest of the protocol: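 Room-temperature AlphaScreen kinase assay; pre-activated HepG2 lysate as JNK3 source, biotin-GST-cJun(1-79) substrate, 10 uM ATP, compound 15 min preincubation.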
A general note: Alpha assays give light when donor and acceptor beads are brought close together.

For assay [7], the target named is 3',5'-cyclic-AMP phosphodiesterase 4B (Homo sapiens) (UniProt Q07343). The assay is described as follows: qHTS Assay for Inhibitors of PDE-IV (AID 607; active means well fitted activation curve with a large enough effect in the main read-out, with a control signal flat, not every such curve was filed as active; further: % of control where 0% means no effect). A digest of the protocol:
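Cell-based read-out of cAMP via a modified cyclic nucleotide-gated channel and membrane potential dye (535/590 nm) in HEK293 cells expressing PDE4 endogenously. Compounds tested up to 22.9 uM final; 100 uM RO 20-1724 reference.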

In assay [8] the target is Cytochrome P450 3A4 (Homo sapiens) (UniProt P08684). The assay is described as follows: qHTS Assay for Activators of Cytochrome P450 3A4 (AID 885). Further: nearly all actives have a fitted effect of over 65% in size. Put shortly:
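Signal was normalized against complete inhibition by 57 uM ketoconazole. The reaction used 20nM CYP3A4 with 25uM Luciferin-PPXE, 10-min compound preincubation and a 60-min NADPH-supported step at RT.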
(In general: Quantitative high-throughput screening tests each substance at several concentrations.)

A short description of assay [9]: qHTS Assay for Lipid Storage Modulators (AID 1519; calls by dose curve). The note with it: Drosophila S3 cells, BODIPY lipid droplet/cell ratio, laser cytometry, cells loaded with oleic acid; for activity change, negative = inhibition: at 57.5 µM (top of the series). Put shortly:
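Cells seeded at 5,000 per well were treated with compounds over a concentration series and loaded with oleic acid (400 uM, as added). Lipid droplet fluorescence (488 nm excitation, 500-530 nm channel) was read by laser-scanning cytometry and normalized to 20 uM Triacsin C.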

For assay [10], the target named is Dual specificity protein kinase CLK4 (Homo sapiens) (UniProt Q9HAZ1). The assay can be described thus: qHTS Assay for Inhibitors of CDC-like Kinase 4 (Kinase-Glo Assay) (AID 1770). Further: nearly all actives have a fitted effect of over 65% in size. Further: potency means the concentration at half of the fitted maximal effect. Put shortly:
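Inhibition was judged from remaining ATP, measured by Ultra-Glo luciferase bioluminescence after Clk4 (25 nM) had acted on RS peptide at 1 uM ATP for 4.5 hours, room temperature.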

For assay [11] the target is unchanged. The assay can be described thus: qHTS Assay for Inhibitors of CDC-like Kinase 4 (ADP-Glo Assay) (AID 1771). Further: nearly all actives have a fitted effect of over 70% in size. Further: potency means the concentration at half of the fitted maximal effect. A digest of the protocol: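 Clk4 (25 nM) was incubated 1 hr at room temperature with 100 uM RS repeat peptide and 1 uM ATP in buffer with 2 mM MgCl2, 0.5 mM EGTA, 2.5 mM DTT. ADP formed was quantified by ADP-Glo luminescence.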
Assay [12] shares this target. The assay is described as follows: qHTS Assay for Inhibitors of CDC-like Kinase 4 (ADP-FP Assay) (AID 1795). Further: nearly all actives have a fitted effect of over 60% in size. Further: potency means the concentration at half of the fitted maximal effect. A digest of the protocol: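 Inhibition of ADP formation by 6.25 nM Clk4 is measured using 1 uM ATP and 100 uM RS repeat peptide over one hour. Produced ADP displaces a fluorescent tracer from antibody, lowering polarization.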
The target in assay [13] is Ubiquitin carboxyl-terminal hydrolase 1 (Homo sapiens) (UniProt O94782). The assay is described as follows: Inhibitors of USP1/UAF1: Pilot qHTS (AID 504865).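 Further: rhodamine fluorescence freed from ubiquitin-rhodamine substrate followed over time; top concentration of the series differs between compounds; on the % scale 0 is the no-effect control and ±100 the full control effect; nearly all actives have a fitted effect of over 35% in size.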 Put shortly: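 Kinetic fluorescence assay: 1nM USP1/UAF1, 15 min compound preincubation, then 150nM Ub-Rho; 480/540 nm.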
Chain of Ubiquitin carboxyl-terminal hydrolase 1 (Homo sapiens) (O94782 whole entry, looked up): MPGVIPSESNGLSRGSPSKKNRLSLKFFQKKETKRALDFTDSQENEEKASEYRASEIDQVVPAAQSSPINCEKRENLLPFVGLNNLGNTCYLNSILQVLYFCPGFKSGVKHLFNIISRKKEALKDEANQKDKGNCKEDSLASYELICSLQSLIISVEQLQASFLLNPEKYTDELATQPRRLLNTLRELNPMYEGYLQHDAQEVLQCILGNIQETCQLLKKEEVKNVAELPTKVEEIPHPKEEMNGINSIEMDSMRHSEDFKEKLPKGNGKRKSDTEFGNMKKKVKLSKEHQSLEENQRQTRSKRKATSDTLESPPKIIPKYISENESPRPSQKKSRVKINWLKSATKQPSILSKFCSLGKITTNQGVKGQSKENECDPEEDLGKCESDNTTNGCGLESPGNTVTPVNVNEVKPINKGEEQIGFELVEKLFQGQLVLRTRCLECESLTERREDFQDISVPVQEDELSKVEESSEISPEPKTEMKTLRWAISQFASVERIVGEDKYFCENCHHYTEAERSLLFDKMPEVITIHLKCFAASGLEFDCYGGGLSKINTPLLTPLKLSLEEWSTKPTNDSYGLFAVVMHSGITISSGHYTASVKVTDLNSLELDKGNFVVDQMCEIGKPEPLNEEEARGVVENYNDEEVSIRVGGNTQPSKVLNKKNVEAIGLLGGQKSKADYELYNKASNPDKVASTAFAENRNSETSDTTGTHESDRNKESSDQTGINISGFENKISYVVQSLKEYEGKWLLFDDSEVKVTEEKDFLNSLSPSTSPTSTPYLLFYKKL
Assay [14] is described as follows: Primary qHTS for small molecule stabilizers of the endoplasmic reticulum resident proteome: Secreted ER Calcium Modulated Protein (SERCaMP) assay (AID 1508630). Further: on the % scale 0 is the no-effect control and ±100 the full control effect. A digest of the protocol: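 GLuc-SERCaMP-expressing SH-SY5Y cells, pretreated 16 h with compound, are challenged with thapsigargin to empty ER calcium stores; after 4 h, coelenterazine is added directly to the medium and luminescence is imaged.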

In assay [15] the target is Lysosomal acid glucosylceramidase (Homo sapiens) (UniProt P04062). The assay can be described thus: Glucocerebrosidase-p2 (AID 348; in the data active means potency below about 10 µM; further: potency means the concentration at half of the fitted maximal effect). The note with it: purified GBA, blue fluorogenic substrate, 40 min. A digest of the protocol:
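Compounds titrated from 0.6 nM upwards against 0.2 nM enzyme in pH 5.9 citric acid/KH2PO4, taurocholate, tween-20; blue fluorogenic substrate 80 uM, 40 min room temperature, stopped and read Ex 365/Em 440 for AC50.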

A short description of assay [16]: NFAT Signaling Pathway (AID 444; active means well fitted curve in either direction with a large enough effect, not every such curve was filed as active). The note with it: Jurkat NFAT-bla M1, carbachol, beta-lactamase ratio, 5 h; at 7.69 µM (top of the series) unless noted. A digest of the protocol:
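Read-out: CCF4 FRET ratio (460 nm/530 nm) after 1 h RT dye loading, used for %activity and AC50 from titration series. Cells: Jurkat NFAT-β-lactamase/M1 line, treated with compound plus 1 uM carbachol for 5 h, 37 °C.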

Assay [17] concerns the target Cytochrome P450 2C19 (Homo sapiens) (UniProt P33261). The assay can be described thus: qHTS Assay for Inhibitors and Substrates of Cytochrome P450 2C19 (AID 899). Further: potency means the concentration at half of the fitted maximal effect; nearly all actives have a fitted effect of over 60% in size. A digest of the protocol: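 Luminescence readout of luciferin formed from 10uM Luciferin-H EGE (KM level) by 5 nM CYP2C19 in 50mM KPO4. 60 min NADPH-driven reaction at 37C after 10 min compound preincubation; data scaled to 57uM ketoconazole inhibition.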

The nature of assay [18]: qHTS Assay for Identification of Small Molecule Agonists for Hypoxia Response Element Signaling Pathway (AID 914; active means well fitted activation curve with a large enough effect in the signal ratio, with a control signal flat, not every such curve was filed as active; the % refers to the signal ratio; further: potency means the concentration at half of the fitted maximal effect). The note with it: ME-180 (cervical carcinoma) HRE-bla reporter, beta-lactamase ratio, CoCl2, 17 h; activation: stronger effect = higher value. A digest of the protocol: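 HRE-bla ME-180 cells, overnight plating in Opti-MEM with 0.5% dialyzed FBS; cpd titration + EC50 CoCl2, 17 h, 37 degrees Celsius; CCF4 2.5 h RT; 460/530 nm ratio; AC50.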

Setting [19] is: measured here: cell count channel max response.
Where [20] appears, read: measured here: lipid channel max response.

Chain of 3',5'-cyclic-AMP phosphodiesterase 4B (Homo sapiens) (Q07343 whole entry, looked up): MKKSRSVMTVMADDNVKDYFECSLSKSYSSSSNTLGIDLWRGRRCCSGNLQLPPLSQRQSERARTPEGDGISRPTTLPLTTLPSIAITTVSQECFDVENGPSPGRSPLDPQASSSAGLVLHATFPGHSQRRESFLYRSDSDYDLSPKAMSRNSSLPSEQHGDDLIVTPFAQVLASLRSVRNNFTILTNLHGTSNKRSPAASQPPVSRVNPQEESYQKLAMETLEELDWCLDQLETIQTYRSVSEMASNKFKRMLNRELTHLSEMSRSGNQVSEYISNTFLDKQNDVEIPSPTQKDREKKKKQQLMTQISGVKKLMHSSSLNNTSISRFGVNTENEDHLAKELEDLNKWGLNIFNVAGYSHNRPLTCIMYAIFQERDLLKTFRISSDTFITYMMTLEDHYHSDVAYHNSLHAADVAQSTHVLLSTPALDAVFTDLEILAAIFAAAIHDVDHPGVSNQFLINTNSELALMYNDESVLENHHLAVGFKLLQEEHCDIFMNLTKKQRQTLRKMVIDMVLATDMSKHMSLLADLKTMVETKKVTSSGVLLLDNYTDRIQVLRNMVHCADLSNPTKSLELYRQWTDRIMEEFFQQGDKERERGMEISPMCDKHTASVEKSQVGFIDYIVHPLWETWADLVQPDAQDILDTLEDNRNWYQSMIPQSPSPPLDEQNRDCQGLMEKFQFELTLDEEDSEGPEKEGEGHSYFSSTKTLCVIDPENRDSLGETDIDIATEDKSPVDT
Chain of Cytochrome P450 3A4 (Homo sapiens) (P08684 whole entry, looked up): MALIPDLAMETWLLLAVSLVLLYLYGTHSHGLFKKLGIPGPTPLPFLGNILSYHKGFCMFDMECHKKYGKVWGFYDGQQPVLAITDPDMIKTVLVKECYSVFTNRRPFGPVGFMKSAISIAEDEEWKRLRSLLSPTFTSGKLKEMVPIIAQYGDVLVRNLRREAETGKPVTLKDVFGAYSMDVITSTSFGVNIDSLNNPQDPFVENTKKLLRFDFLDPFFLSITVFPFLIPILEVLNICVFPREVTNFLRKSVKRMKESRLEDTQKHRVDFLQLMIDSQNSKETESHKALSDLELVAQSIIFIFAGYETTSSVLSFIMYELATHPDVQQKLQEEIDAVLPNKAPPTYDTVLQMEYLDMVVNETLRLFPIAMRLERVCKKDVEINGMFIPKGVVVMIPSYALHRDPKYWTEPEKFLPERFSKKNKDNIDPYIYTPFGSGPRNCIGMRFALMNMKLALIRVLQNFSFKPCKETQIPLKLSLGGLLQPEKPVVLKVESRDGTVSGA
Chain of Dual specificity protein kinase CLK4 (Homo sapiens) (Q9HAZ1 whole entry, looked up): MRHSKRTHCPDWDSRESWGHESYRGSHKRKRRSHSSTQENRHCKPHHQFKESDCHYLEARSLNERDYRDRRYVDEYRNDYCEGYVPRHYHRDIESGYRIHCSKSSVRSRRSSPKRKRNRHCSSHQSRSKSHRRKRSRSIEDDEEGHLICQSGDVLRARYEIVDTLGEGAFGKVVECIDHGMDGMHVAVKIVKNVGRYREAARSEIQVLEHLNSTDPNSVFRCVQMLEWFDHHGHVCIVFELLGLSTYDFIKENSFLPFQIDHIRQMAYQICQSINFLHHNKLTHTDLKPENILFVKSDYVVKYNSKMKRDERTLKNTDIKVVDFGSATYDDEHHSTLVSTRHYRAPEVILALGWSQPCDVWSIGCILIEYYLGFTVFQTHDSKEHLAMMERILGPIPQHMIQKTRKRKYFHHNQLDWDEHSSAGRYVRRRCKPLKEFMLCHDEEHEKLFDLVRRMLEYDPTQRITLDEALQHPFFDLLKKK
Chain of Lysosomal acid glucosylceramidase (Homo sapiens) (P04062 whole entry, looked up): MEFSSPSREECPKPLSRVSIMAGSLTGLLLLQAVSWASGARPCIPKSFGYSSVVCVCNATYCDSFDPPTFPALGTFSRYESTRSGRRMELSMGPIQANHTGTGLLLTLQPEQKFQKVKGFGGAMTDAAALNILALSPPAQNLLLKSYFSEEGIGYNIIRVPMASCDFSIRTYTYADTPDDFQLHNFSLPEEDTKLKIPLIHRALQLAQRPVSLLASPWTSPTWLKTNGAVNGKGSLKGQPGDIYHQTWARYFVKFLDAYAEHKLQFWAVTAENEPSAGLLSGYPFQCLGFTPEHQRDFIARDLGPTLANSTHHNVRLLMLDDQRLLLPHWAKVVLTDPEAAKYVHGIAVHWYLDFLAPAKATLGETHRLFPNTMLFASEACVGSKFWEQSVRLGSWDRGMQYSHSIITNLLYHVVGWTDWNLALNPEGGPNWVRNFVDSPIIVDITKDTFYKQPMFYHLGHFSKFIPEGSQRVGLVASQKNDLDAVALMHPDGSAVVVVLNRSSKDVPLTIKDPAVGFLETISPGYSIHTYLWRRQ
Chain of Glucocorticoid receptor (Homo sapiens) (P04150 whole entry, looked up, the tested form may be a part): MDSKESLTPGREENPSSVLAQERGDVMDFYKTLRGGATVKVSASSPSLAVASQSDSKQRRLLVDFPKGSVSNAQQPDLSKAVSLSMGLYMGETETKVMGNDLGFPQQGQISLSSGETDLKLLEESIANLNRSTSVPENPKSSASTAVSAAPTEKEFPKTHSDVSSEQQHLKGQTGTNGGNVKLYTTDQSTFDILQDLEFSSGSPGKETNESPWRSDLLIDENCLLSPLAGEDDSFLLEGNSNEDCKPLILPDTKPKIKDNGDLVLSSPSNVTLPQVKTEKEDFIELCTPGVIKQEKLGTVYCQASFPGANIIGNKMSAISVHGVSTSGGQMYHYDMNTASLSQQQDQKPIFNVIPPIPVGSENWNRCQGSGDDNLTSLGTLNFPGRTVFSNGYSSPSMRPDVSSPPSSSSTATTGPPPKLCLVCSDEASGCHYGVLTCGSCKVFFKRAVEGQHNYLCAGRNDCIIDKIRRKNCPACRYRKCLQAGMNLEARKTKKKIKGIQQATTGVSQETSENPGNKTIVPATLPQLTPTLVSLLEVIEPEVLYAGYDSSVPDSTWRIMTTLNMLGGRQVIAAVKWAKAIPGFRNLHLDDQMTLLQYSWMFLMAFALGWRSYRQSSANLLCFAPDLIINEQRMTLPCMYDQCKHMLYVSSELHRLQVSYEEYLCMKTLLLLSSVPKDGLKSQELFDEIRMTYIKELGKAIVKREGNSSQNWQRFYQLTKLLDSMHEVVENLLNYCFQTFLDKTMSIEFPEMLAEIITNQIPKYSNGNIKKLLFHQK
Chain of Cytochrome P450 2C19 (Homo sapiens) (P33261 whole entry, looked up): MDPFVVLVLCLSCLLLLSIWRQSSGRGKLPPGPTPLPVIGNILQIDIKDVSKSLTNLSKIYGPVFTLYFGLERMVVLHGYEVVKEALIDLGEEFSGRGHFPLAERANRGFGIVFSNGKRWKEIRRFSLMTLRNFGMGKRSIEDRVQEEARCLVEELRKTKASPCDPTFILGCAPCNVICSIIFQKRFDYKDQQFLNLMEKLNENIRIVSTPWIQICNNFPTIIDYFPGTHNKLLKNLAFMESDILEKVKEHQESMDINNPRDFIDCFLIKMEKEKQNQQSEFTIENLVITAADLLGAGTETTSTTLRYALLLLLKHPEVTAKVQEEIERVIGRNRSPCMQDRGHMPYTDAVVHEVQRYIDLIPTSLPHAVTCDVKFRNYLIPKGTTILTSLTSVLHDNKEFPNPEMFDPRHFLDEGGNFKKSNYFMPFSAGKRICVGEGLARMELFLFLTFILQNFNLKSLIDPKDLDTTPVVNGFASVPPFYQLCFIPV

As to `COCCNc1ncnc2ccc(-c3cccc(NS(C)(=O)=O)c3)cc12`, the activity change, negative = inhibition was -19.3% (inactive) in assay [1] and 1.59% (inactive) in assay [9]. Besides, the Potency in [2] was 0.794 µM (active); in [4], > 46 µM (inactive); in [5], > 46 µM (inactive); in [10], 12.6 µM (active); in assay [11], 8.91 µM (active); in assay [12] it was 11.2 µM (active). Besides, the activity, negative = inhibition in assay [3] is -4.92% (inactive). The result in [6] was inactive. In addition, the Potency entry in assay [7], in [8], in assay [13] and in assay [14] was “inactive” throughout. In addition, the max response is -7.37% in [9] (setting [19]) and -7.54% in [9] (setting [20]).
Consider `COc1ccc(-c2nc3cnc(Oc4cccc(Cl)c4)nc3n(C3CC3)c2=O)cc1`, for which the values for the Potency in assay [15], in assay [4] and in [5] were > 11.4 µM (inactive), > 9.22 µM (inactive) and > 46 µM (inactive), respectively. The values for the activity change, negative = inhibition in assay [16] and in [9] were -3.56% (inactive) and -3.67% (inactive), respectively. Also, the activity, negative = inhibition in assay [3] is 15% (inactive). The call in assay [6] was inactive. In addition, the max response in assay [9] (setting [19]) is -15.3%; in [9] (setting [20]) it was -19.7%. Moreover, the Potency result in assay [10], in assay [11], in assay [12], in assay [13] and in assay [14] was “inactive” throughout.
As for `COc1cccc(Nc2ncc3nc(-c4ccc(Cl)cc4)c(=O)n(C4CC4)c3n2)c1`, the Potency in [15] is > 11.4 µM (inactive); in [4], > 9.22 µM (inactive); in assay [5], > 46 µM (inactive). The activity change, negative = inhibition was -4.19% (inactive) in [16] and -3.5% (inactive) in assay [9]. For the same molecule, the activity, negative = inhibition in assay [3] was -10.8% (inactive). Moreover, the molecule was classed as inactive in [6]. In addition, the Potency result in assay [7], in assay [10], in assay [11], in assay [12], in assay [13] and in assay [14] was “inactive” in each case. Also, the max response in assay [9] (setting [19]) is -0.959%; in assay [9] (setting [20]) it was -5.52%.
In the case of `Cc1nc2cncnc2n(C2CC2)c1=O`, the Potency was > 11.4 µM (inactive) in assay [15]; 15.8 µM (active) in [2]; > 9.22 µM (inactive) in [4]; > 46 µM (inactive) in [5]; 3.98 µM (active) in assay [17]. Moreover, the activity change, negative = inhibition is 2.34% (inactive) in [16] and 9.2% (inactive) in [9]. In addition, the activity, negative = inhibition in assay [3] is -12.1% (inactive). In assay [6], the result was inactive. Besides, the Potency entry in assay [7], in assay [8], in [10], in assay [11], in assay [12] and in assay [13] was “inactive” throughout. In assay [14], the Potency entry was “inactive”. Further, the max response was 24% in assay [9] (setting [19]) and 34.8% in assay [9] (setting [20]).
With `COCCn1c(=O)cnc2cnc(Nc3cccc(OC)c3)nc21`, the Potency in assay [15] is > 11.4 µM (inactive); in [2] it was 0.794 µM (active); in [4], > 9.22 µM (inactive); in [5], > 46 µM (inactive); in assay [10], 2.24 µM (active); in assay [11], 1.78 µM (active). In addition, in assay [12], the Potency was 1.26 µM (active). Further, the activity change, negative = inhibition in [16] was -0.925% (inactive); in [9], -15.5% (inactive). Besides, the result in assay [6] was inactive. Further, the Potency result in [7], in assay [8], in assay [13] and in assay [14] was “inactive” throughout. In addition, the max response in assay [9] (setting [19]) is -13.4%; in [9] (setting [20]), -29.7%.
As to `COc1cccc(Cn2c(=O)c(-c3cc(F)cc(F)c3)nc3cnc(N4CCN(C)CC4)nc32)c1`, the Potency is > 11.4 µM (inactive) in assay [15], > 9.22 µM (inactive) in assay [4] and > 46 µM (inactive) in [5]. Besides, the Potency result in assay [2], in [7], in assay [8], in assay [10], in assay [11] and in assay [12] was “inactive” in each case. In addition, the Potency entry in assay [13] and in [14] was “inactive” each time. Besides, the molecule was classed as inactive in [6]. Further, the activity change, negative = inhibition in [9] is 1.17% (inactive). Further, the max response amounted to 19% in assay [9] (setting [19]) and 18.2% in assay [9] (setting [20]).
Regarding `O=c1c(-c2ccc(F)cc2)nc2cnc(N3CCNCC3)nc2n1C1CC1`, the Potency in assay [15] is > 11.4 µM (inactive); in assay [2], 2.51 µM (active); in assay [4], > 9.22 µM (inactive); in assay [5], > 46 µM (inactive); in assay [18], 2.51 µM (active). Besides, in assay [6], the result was inactive. The Potency entry in assay [7], in [8], in assay [10], in assay [11], in assay [12] and in assay [13] was “inactive” each time. In addition, in assay [14], the Potency result was “inactive”. Further, in assay [9], the activity change, negative = inhibition is 2.85% (inactive). In addition, the values for the max response in [9] (setting [19]) and in assay [9] (setting [20]) were 26.5% and 28.4%, respectively.
